From article PMC5700166
Changes are numbered by the printed parent chain.

Experiments:
Experiment in all cases: protein-binding microarray (PBM); PBM: ~300 nM protein, 6 mM HEPES pH 7.8, 80 mM KCl, 0.5 mM EDTA, 0.5 mM EGTA, 6% glycerol, 35 ng/ul poly-dIdC, 1% milk, 1 h, room temperature; Ap Aiptasia and Nv Nematostella (sea anemones) / Co Capsaspora / Aq Amphimedon (sponge) / Dm Drosophila / Hu human; RHD is the Rel homology domain; high values mean tight binding
Conditions in all cases: dsDNA, one strand shown
GST-Ap-NF-kB RHD = biological target: T1, GST-Ap-NF-kB RHD (Exaiptasia pallida (Aiptasia), UniProt A0A913YAJ5 2-422)
T1 sequence: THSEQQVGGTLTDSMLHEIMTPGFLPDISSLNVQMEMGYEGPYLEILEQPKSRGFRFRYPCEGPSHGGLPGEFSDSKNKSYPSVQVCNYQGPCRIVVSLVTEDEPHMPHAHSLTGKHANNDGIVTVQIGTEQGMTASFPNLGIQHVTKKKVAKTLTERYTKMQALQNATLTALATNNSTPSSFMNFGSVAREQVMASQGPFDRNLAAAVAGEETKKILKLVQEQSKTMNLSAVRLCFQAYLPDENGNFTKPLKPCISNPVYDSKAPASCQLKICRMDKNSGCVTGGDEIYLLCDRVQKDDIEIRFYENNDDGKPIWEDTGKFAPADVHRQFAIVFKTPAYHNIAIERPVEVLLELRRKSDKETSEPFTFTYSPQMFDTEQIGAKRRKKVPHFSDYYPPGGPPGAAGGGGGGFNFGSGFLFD

[1] = biological target: T2, GST-Nv-NF-kB (Cys allele) (Nematostella vectensis, UniProt E5G601 2-411)
T2 sequence: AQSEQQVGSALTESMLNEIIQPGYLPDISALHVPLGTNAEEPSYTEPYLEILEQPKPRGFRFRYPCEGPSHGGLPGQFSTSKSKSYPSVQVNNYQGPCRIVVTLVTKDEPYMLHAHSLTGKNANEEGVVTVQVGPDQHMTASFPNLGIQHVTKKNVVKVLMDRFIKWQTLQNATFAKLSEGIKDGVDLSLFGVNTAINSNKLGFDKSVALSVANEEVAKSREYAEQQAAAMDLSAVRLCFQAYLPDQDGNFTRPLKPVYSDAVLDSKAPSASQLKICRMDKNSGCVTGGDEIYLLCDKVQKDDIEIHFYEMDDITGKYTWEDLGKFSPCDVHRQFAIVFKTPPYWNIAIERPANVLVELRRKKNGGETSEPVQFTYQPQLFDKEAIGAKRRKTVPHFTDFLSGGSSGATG

[2] = biological target: T3, GST-Nv-NF-kB (Ser allele) (Nematostella vectensis, UniProt A7UNT2 2-411)
T3 sequence: T2 sequence with Q21R, C66S, S207N, E215Q, V217A, E225K, A268E, D399E

GST-Co-NF-kB = biological target: T4, GST-Co-NF-kB (Capsaspora owczarzaki, UniProt F1ARL5 200-546)
T4 sequence: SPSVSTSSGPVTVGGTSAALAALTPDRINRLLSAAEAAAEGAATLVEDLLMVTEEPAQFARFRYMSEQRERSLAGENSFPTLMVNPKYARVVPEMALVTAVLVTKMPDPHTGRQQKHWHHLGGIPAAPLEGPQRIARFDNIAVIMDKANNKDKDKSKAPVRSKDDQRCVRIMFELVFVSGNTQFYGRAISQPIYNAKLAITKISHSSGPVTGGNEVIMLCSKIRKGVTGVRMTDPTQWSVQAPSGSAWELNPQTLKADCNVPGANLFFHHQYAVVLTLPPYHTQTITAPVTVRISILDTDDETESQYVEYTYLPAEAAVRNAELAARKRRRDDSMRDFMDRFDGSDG

GST-Dm-Relish = biological target: T5, GST-Dm-Relish (Drosophila melanogaster, UniProt Q94527 99-473)
T5 sequence: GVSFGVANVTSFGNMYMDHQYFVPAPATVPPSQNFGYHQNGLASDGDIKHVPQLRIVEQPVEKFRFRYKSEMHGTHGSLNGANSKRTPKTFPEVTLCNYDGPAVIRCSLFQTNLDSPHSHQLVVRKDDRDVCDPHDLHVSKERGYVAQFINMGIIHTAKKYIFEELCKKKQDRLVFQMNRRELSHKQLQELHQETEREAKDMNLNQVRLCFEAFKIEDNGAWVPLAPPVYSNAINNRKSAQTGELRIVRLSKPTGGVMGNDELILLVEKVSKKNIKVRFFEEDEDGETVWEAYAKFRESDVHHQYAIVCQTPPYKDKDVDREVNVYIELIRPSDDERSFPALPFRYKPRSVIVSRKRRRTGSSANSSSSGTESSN

GST-Aq-NF-kB = biological target: T6, GST-Aq-NF-kB (Amphimedon queenslandica, UniProt A9Y5G7 2-389)
T6 sequence: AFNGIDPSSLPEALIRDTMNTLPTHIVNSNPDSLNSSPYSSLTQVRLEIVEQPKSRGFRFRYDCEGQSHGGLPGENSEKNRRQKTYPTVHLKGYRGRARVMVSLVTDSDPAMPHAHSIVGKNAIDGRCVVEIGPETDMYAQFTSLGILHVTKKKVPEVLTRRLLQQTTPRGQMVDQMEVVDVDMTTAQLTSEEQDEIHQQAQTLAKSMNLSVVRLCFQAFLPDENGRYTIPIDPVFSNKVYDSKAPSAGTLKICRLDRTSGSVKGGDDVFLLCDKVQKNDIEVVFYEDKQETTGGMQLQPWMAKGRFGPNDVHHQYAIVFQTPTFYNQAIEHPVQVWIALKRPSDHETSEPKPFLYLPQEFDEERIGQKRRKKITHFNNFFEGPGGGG

GST-Hu-p50 = GST-Hu-p50 (Homo sapiens, UniProt P19838 7-356)
Chain of GST-Hu-p50 (P19838 7-356): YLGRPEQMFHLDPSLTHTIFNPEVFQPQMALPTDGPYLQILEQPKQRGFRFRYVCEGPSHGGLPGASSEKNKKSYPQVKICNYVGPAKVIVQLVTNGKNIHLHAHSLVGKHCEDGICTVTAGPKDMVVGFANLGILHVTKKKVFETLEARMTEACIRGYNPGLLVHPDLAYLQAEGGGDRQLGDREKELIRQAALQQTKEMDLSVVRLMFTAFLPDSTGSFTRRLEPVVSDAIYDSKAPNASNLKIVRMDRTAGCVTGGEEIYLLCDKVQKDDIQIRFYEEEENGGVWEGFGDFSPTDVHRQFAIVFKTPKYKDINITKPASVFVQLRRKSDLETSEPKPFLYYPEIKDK

Row | Sequence | binding signal (GST-Ap-NF-kB RHD) | binding signal [1] | binding signal [2] | binding signal (GST-Co-NF-kB) | binding signal (GST-Dm-Relish) | binding signal (GST-Aq-NF-kB) | binding signal (GST-Hu-p50)
1 | CCGATTAACATCAAGGGGGATCCTGATGTTAATCGGGTCTTGATTCGCTTGACGCTGCTG | 8.33 z-score | 6.38 z-score | 7.04 z-score | 3.07 z-score | 8.84 z-score | 6.34 z-score | 6.91 z-score
2 | CCGATTAACATCAGCGGGAATCCTGATGTTAATCGGGTCTTGATTCGCTTGACGCTGCTG | 2.44 z-score | 3.26 z-score | 2.64 z-score | 2.25 z-score | 6.33 z-score | 3.03 z-score | 2.21 z-score
3 | CCGATTAACATCAATATTCCCCATGATGTTAATCGGGTCTTGATTCGCTTGACGCTGCTG | 7.4 z-score | 8.39 z-score | 8.19 z-score | 8.46 z-score | 3.77 z-score | 5.97 z-score | 5.88 z-score
4 | CCGATTAACATCAAGGGGATTTCTGATGTTAATCGGGTCTTGATTCGCTTGACGCTGCTG | 9.69 z-score | 10.8 z-score | 12.7 z-score | 2.79 z-score | 9.09 z-score | 7.73 z-score | 7.98 z-score
5 | CCGATTAACATCAGGGGATACACTGATGTTAATCGGGTCTTGATTCGCTTGACGCTGCTG | 4.44 z-score | 4.02 z-score | 5.34 z-score | 3.62 z-score | 5.84 z-score | 4.05 z-score | 3.83 z-score
6 | CCGATTAACATCAAGGGGTTTTCTGATGTTAATCGGGTCTTGATTCGCTTGACGCTGCTG | 7.68 z-score | 7.5 z-score | 6.68 z-score | 1.68 z-score | 7.2 z-score | 6.95 z-score | 6.56 z-score
7 | CCGATTAACATCAAGGGAGTCCCTGATGTTAATCGGGTCTTGATTCGCTTGACGCTGCTG | 5.78 z-score | 4.59 z-score | 4.3 z-score | 1.18 z-score | 8.56 z-score | 4.92 z-score | 3.72 z-score
8 | CCGATTAACATCAGGGGGGGCAATGATGTTAATCGGGTCTTGATTCGCTTGACGCTGCTG | 4.42 z-score | 3.92 z-score | 3.15 z-score | 4.99 z-score | 4.29 z-score | 3.72 z-score | 3.8 z-score
9 | CCGATTAACATCACCCGTTCCCCTGATGTTAATCGGGTCTTGATTCGCTTGACGCTGCTG | 5.61 z-score | 4.83 z-score | 6.11 z-score | 4.75 z-score | 1.99 z-score | 3.78 z-score | 3.85 z-score
10 | CCGATTAACATCAAATAGTCCCCTGATGTTAATCGGGTCTTGATTCGCTTGACGCTGCTG | 7.11 z-score | 7.06 z-score | 6.71 z-score | 4.46 z-score | 5.51 z-score | 6.32 z-score | 5.39 z-score
11 | CCGATTAACATCACGGGGAACTCTGATGTTAATCGGGTCTTGATTCGCTTGACGCTGCTG | 6.71 z-score | 6.61 z-score | 6.85 z-score | 6.94 z-score | 7.12 z-score | 4.95 z-score | 4.53 z-score
12 | CCGATTAACATCAGCAATTTCCCTGATGTTAATCGGGTCTTGATTCGCTTGACGCTGCTG | 3.13 z-score | 4.55 z-score | 5.81 z-score | 3.47 z-score | 1.78 z-score | 3.79 z-score | 3.52 z-score
13 | CCGATTAACATCAGGGACTACCCTGATGTTAATCGGGTCTTGATTCGCTTGACGCTGCTG | 6.16 z-score | 5.24 z-score | 4.07 z-score | 1.8 z-score | 7.1 z-score | 7.57 z-score | 4.13 z-score
14 | CCGATTAACATCACAATATCCCCTGATGTTAATCGGGTCTTGATTCGCTTGACGCTGCTG | 7.16 z-score | 6.58 z-score | 7.91 z-score | 4.15 z-score | 5.03 z-score | 4.96 z-score | 4.67 z-score
15 | CCGATTAACATCAGGGGGAATGATGATGTTAATCGGGTCTTGATTCGCTTGACGCTGCTG | 6.17 z-score | 7.14 z-score | 7.16 z-score | 6.6 z-score | 3.1 z-score | 4.98 z-score | 5.4 z-score
16 | CCGATTAACATCAAAAATCCCAATGATGTTAATCGGGTCTTGATTCGCTTGACGCTGCTG | 2.79 z-score | 3.4 z-score | 2.4 z-score | 1.58 z-score | 6.98 z-score | 3.37 z-score | 3.32 z-score
17 | CCGATTAACATCAGAATTACCCCTGATGTTAATCGGGTCTTGATTCGCTTGACGCTGCTG | 4.43 z-score | 5.36 z-score | 5.04 z-score | 5.87 z-score | 2.94 z-score | 5.49 z-score | 4.69 z-score
18 | CCGATTAACATCAAGAGATTCCCTGATGTTAATCGGGTCTTGATTCGCTTGACGCTGCTG | 3.17 z-score | 3.88 z-score | 3.73 z-score | 2.46 z-score | 2.38 z-score | 4.06 z-score | 2.78 z-score
19 | CCGATTAACATCAGGGGATTAACTGATGTTAATCGGGTCTTGATTCGCTTGACGCTGCTG | 5.48 z-score | 6.31 z-score | 7.11 z-score | 2.99 z-score | 8.54 z-score | 5.82 z-score | 4.93 z-score
20 | CCGATTAACATCAAATCCCCCCGTGATGTTAATCGGGTCTTGATTCGCTTGACGCTGCTG | 8.26 z-score | 7.22 z-score | 6.8 z-score | 7.74 z-score | 8.05 z-score | 6.07 z-score | 6.44 z-score
21 | CCGATTAACATCAGGGAAATCTATGATGTTAATCGGGTCTTGATTCGCTTGACGCTGCTG | 3.65 z-score | 5.31 z-score | 6.44 z-score | 4.52 z-score | 1.64 z-score | 4.71 z-score | 4.1 z-score
22 | CCGATTAACATCAGGGGAACACCTGATGTTAATCGGGTCTTGATTCGCTTGACGCTGCTG | 6.84 z-score | 6.62 z-score | 6.14 z-score | 5.77 z-score | 9.19 z-score | 7.92 z-score | 4.87 z-score
